An excerpt weighted towards active compounds, which were near 1.2% of everything screened.
NCOA2 inhibitor – inhibition of GAL4-SRC2 driven luciferase reporter, primary screen, SRC2 inhibitor project, cell-based, luminescence. Nuclear receptor coactivator 2 (Homo sapiens), Q15596. HEK293 GAL4-SRC2 luciferase reporter. inhibition, % at 9 µM. 0.17% of 370,000 active. AID 651957, 2012;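 active = inhibition above the mean inhibition of all tested compounds plus 3 SD, set per campaign, cut at about 52% in these data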;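 note: 0% = DMSO treated cells and 100% = cells given Gossypol at 36 µM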
Gli-Sufu block – Gli-Sufu pathway antagonists, primary screen, luciferase luminescence, Sufu-KO-LIGHT cells, uHTS. 0.74% of 340,000 active. Sufu-KO-LIGHT fibroblasts, Gli luciferase reporter luminescence. inhibition, % at 5 µM. AID 588413, 2011;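 active = inhibition above about 55%, limit read from the data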;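 note: 0% = DMSO-treated cells and 100% = wells with medium but no cells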
NR2F2 inh – NR2F2 transcriptional activity inhibitors, primary screen, cell-based, luciferase reporter, HEK293T, luminescence. COUP transcription factor 2 (Homo sapiens), P24468. HEK293T NGFI-A luciferase reporter. inhibition, % at 8.6 µM. 0.7% of 370,000 active. AID 686940, 2013;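 active = inhibition above a per-plate cutoff, mean inhibition of test wells between control levels plus 3 SD, cut at about 38% in these data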;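 note: cells cotransfected with COUP-TFII expression vector driving the NGFI-A reporter; 0% = median of COUP-TF2 test wells and 100% = reporter-only cells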
NCOA3 inh – SRC3 coactivator transcriptional activity inhibitors, primary screen, cell-based, luminescence; Nuclear receptor coactivator 3 (Homo sapiens), Q9Y6Q9; HEK293 GAL4-SRC3 luciferase reporter; inhibition, % at 3.6 µM; 0.17% of 360,000 active; AID 588352, 2011;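 active = inhibition above a per-campaign cutoff, the mean of all compounds plus 3 SD, cut at about 60% in these data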;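 note: 0% = DMSO-treated cells and 100% = gossypol-treated cells at 36 µM; higher means less SRC3-driven luciferase light from the GAL4 reporter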
NR5A2 inv ag – LRH-1 (NR5A2) inverse agonists, primary screen, cell-based, luminescence, HEK293T, StAR-luciferase reporter. Nuclear receptor subfamily 5 group A member 2 (Homo sapiens), O00482. 0.13% of 360,000 active. LRH-1 transfected, 24 h. inhibition, % at 3.6 µM. AID 602396, 2012;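 active = inhibition above the mean inhibition of all tested compounds plus 3 SD, cut at about 73% in these data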;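 note: 0% = DMSO wells and 100% = reporter-only cells lacking LRH-1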
NCOA1 inh – SRC1 coactivator transcriptional activity inhibitors, primary screen, cell-based, luminescence; 0.12% of 360,000 active; AID 588354, 2011; inhibition, % at 3.6 µM; HEK293 GAL4-SRC1 luciferase reporter;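 active = inhibition above the campaign mean plus 3 SD, with each screening campaign given its own cutoff, cut at about 60% in these data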;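 note: 0% = DMSO treated cells and 100% = gossypol at 36 µM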
Target sequence (Q15788 whole entry, looked up, the tested form may be a part): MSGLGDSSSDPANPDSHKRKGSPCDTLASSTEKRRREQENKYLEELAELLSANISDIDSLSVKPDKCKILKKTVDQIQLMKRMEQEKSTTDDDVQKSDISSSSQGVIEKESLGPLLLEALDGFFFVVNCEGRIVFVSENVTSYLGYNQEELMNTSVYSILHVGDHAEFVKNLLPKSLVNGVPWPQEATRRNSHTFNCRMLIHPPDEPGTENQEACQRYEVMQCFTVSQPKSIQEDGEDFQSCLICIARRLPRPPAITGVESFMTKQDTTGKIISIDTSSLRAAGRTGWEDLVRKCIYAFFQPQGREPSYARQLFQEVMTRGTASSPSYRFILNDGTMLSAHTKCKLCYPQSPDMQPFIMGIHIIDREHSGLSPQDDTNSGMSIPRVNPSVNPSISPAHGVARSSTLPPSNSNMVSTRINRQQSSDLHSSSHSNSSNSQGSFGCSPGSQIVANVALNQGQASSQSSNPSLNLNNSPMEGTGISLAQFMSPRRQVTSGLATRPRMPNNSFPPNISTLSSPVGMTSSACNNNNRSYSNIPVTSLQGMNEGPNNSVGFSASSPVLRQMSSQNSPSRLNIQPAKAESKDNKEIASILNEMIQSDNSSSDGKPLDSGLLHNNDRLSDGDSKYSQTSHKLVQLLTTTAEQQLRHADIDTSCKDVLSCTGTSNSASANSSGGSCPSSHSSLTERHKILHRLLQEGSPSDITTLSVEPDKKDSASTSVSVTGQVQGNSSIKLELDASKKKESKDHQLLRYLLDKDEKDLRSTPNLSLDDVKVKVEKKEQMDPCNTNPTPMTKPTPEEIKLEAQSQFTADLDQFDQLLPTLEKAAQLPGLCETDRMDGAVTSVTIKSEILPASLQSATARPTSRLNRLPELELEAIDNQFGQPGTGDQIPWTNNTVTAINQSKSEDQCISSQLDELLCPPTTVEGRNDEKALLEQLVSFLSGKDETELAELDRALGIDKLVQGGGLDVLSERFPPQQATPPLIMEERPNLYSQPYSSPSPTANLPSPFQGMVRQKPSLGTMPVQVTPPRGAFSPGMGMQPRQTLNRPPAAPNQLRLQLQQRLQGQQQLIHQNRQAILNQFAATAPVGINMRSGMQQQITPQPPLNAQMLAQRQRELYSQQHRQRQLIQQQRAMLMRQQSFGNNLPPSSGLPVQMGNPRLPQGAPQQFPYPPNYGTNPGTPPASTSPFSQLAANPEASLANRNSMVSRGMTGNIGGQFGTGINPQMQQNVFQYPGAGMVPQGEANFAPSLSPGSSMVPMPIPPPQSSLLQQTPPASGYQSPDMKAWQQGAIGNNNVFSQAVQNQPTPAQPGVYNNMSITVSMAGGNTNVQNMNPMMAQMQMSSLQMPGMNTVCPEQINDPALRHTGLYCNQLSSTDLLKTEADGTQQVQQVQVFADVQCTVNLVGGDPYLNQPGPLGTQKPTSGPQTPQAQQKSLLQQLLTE
VP16 Luc counter – Gal4-VP16 luciferase reporter inhibitors, counter-screen for COUP-TFII antagonist project, cell-based, luminescence, HEK293; shares compounds with NR2F2 inh; inhibition, % at 8.5 µM; 25% of 2,500 active; AID 687007, 2013; in the data active = inhibition above about 13%
NR2F2 inh conf – NR2F2 transcriptional activity inhibitors, confirmation, cell-based, luciferase reporter, HEK293, triplicate; shares compounds with NR2F2 inh; HEK293 NGFI-A luciferase reporter, luminescence; inhibition, % at 8.5 µM; 45% of 2,500 active;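 active = mean inhibition over three repeats above a set limit taken from the earlier primary screen, cut at about 38% in these data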;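 note: 100% = cells given the luciferase reporter alone without the COUP-TF2 vector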
* hit, by the source's call; x = no result shown.

SMILES	NCOA2 inhibitor	Gli-Sufu block	NR2F2 inh	NCOA3 inh	NR5A2 inv ag	NCOA1 inh	VP16 Luc counter	NR2F2 inh conf
NC12CN3CN(CN(C3)C1)C2 (tested in a mixture with another compound)	17.0	1.0	-8.3	7.4	20.2	-5.2	x	x
C1CCCN(C2CCNCC2)CC1	-52.0	20.8	2.9	20.4	-3.2	-16.5	x	x
O=c1[nH]c(N2CCN(Cc3ccc4c(c3)OCO4)CC2)nc2c1CCC2	10.3	0.2	-3.5	16.0	16.9	-24.9	x	x
COC(=O)CCCC(NC(=S)N1CC2C[C@@H](C1)Cn1c2cccc1=O)C(=O)OC (some centres not stated)	-13.5	4.8	-8.6	7.2	6.2	-0.7	x	x
COc1ccc(CNCCc2c(C)[nH]c3ccc(OC(F)(F)F)cc23)c(OC)c1	21.2	56.7*	51.5*	7.2	26.2	7.0	1.7	44.8*
COC(=O)[C@@H]1[C@@H](C(=O)OC)C2(c3ccccc3-c3ccccc32)N(c2ccc(Cl)cc2)N1C#N	12.4	-2.1	47.0*	47.7	12.9	6.8	49.7*	46.8*
CCOP(=O)(OCC)C(NC(=O)c1ccc(C)cc1)=C(Cl)Cl	10.5	3.0	0.0	0.5	-23.3	10.5	x	x
O=[N+]([O-])c1ccc(N2CCOCC2)c2c1no[n+]2[O-]	97.0*	x	89.2*	91.4*	91.7*	77.6*	62.2*	-105.5
CCC(CO)(C(=O)OC1C[N+]2(C)CCC1CC2)c1ccccc1 (configuration not stated)	-2.7	2.6	-2.5	7.2	-5.5	-7.6	x	x
CC1OC(OC2C=C3CCC4C(CCC5(C)C(c6ccc(=O)oc6)CCC45O)C3(C)CC2)C(O)C(OC2OC(CO)C(O)C(O)C2O)C1O (configuration not stated)	69.5*	0.5	78.1*	88.0*	96.8*	90.9*	53.7*	79.5*
CC(=O)OC1CC2(O)C3CCC4CC(O)CCC4(C)C3CCC2(C)C1C1=CC(=O)OC1 (configuration not stated)	50.4	1.4	76.8*	87.6*	99.0*	85.5*	46.9*	71.9*
COc1cccc(C(c2nnnn2-c2ccc3c(c2)OCCO3)N2CCC(n3c(=O)[nH]c4ccccc43)CC2)c1OC (configuration not stated)	9.0	x	40.0*	41.1	9.1	32.2	-2.4	7.5
O=C(Nc1ccccc1)N1CCC2(CC1)OCCO2	-5.4	-9.0	16.6	7.3	1.2	9.6	x	x
COc1ccc2[nH]c(C)c(CCNCc3cc(OC)c(OC)c(OC)c3)c2c1	2.4	10.6	12.6	7.7	11.7	4.2	x	x
O=c1c2ccccc2nc(-c2ccccc2)n1-c1ccc(O)cc1	10.2	5.6	14.8	-8.3	-15.3	4.7	x	x
CC1=C(O)C(=O)C=C2C1=CC=C1C2(C)CCC2(C)C3CC(C)(C(=O)O)CCC3(C)CCC12C (configuration not stated)	-35.1	21.9	79.4*	-8.8	92.9*	1.0	80.9*	83.4*
Cn1nc(-c2ccc(OCC(=O)N3CCN(Cc4ccccc4)CC3)cc2)c2ccccc2c1=O	14.2	49.2	54.9*	7.9	37.6	-3.3	6.1	36.1
COCCNC(=O)N1[C@H]2CC[C@@H]1C(C(=O)OC)=C(c1ccc(-c3ccccc3)c(F)c1)C2	18.5	-12.2	49.7*	26.4	25.4	21.1	3.5	32.4
CN1CCN(c2ccc([N+](=O)[O-])c3no[n+]([O-])c23)CC1	93.7*	65.5*	98.0*	93.9*	93.5*	95.9*	96.0*	108.9*
COC(=O)C1=C(c2ccc(OCc3ccccc3)cc2)C[C@@H]2CC[C@H]1N2C(=O)NCCCc1ccccc1	-26.5	23.2	-4.9	-1.6	-11.5	7.5	x	x
COC(=O)C1=C(c2ccc3ccccc3c2)C[C@@H]2CC[C@H]1N2C(=O)N1CCCCC1	22.8	41.4	30.2	-9.1	11.4	5.8	x	x
COc1ccc(-n2nnnc2C(c2cccc(OC)c2OC)N2CCC(n3c(=O)[nH]c4ccccc43)CC2)cc1 (configuration not stated)	21.5	x	33.6	25.5	18.5	39.4	x	x
O=C1NC2C(O)C(O)C(O)C(O)C2c2cc3c(c(O)c21)OCO3 (configuration not stated)	74.5*	71.9*	79.9*	92.3*	98.1*	93.1*	28.7*	80.4*
C[C@H]1C[C@@H](C)C(=O)[C@@H]([C@H](O)CC2CC(=O)NC(=O)C2)C1	71.9*	53.1	84.8*	93.0*	103.1*	91.5*	6.3	69.8*
CC[C@@H]1C[C@H]2CC[C@H](O2)[C@H](C)C(=O)O[C@@H](C)C[C@@H]2CC[C@@H](O2)[C@@H](C)C(=O)O[C@H](C)C[C@H]2CC[C@H](O2)[C@H](C)C(=O)O[C@@H](C)C[C@@H]2CC[C@@H](O2)[C@@H](C)C(=O)O1	-8.8	x	85.2*	x	x	x	24.3*	71.5*
SMILES	NCOA2 inhibitor	Gli-Sufu block	NR2F2 inh	NCOA3 inh	NR5A2 inv ag	NCOA1 inh	VP16 Luc counter	NR2F2 inh conf
O=C(c1ccccc1)C(Cc1ccccc1)N1CCOCC1 (configuration not stated)	-47.2	3.9	5.2	-11.2	11.3	-5.8	x	x
Cc1ccc(S(=O)(=O)N2CCCC(C(=O)N3CCC4(CC3)OCCO4)C2)cc1 (configuration not stated)	6.5	6.1	7.9	-6.9	-21.4	12.3	x	x
C=C1C(C)C2C(Cc3ccccc3)NC(=O)C23C(OC(C)=O)C=CC(C)(O)CC(C)CC=CC3C1O (configuration not stated)	3.0	29.9	-27.5	13.2	14.6	-34.9	x	x
CC(=O)c1c(C)n(CCCOC(C)C)c2ccc(O)cc12	0.1	-2.3	-13.4	10.6	11.8	-0.7	x	x
CC12CCC3C(CCC4(O)CC(O)CCC34C=O)C1(O)CCC2C1=CC(=O)OC1 (configuration not stated)	37.3	3.6	70.8*	65.3*	96.5*	65.0*	24.1*	64.0*
O=C(CCCC1=NS(=O)(=O)c2ccccc2N1)N1CCC2(CC1)OCCO2	-6.7	-5.4	-1.4	-26.3	-0.5	6.5	x	x
